# Reference: PubChem BioAssay
# Values without a mark were called inactive. For some of these results: Entries with a potency or affinity are not part of this list. Calls of active or inactive are those of the source. Unless noted, no rule for the calls is given here.
# Tests used:
# [1] = antimalarial activity against Dd2 strain (AID 2302;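 active = growth inhibition above 50% at the single 2 µM test dose, taken to imply half-maximal potency below 2 µM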;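 also: 0% = DMSO untreated growth and 100% = chloroquine plus artemisinin killed control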); conditions: P. falciparum Dd2 in RBCs, LDH growth readout, 72 h; at 2 µM; stronger effect = higher value
# [2] = human hepatoma cell viability loss – ATP luminescence, cytotoxicity control for P. falciparum antimalarial project, primary screen (AID 2303;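 active = inhibition above 50%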;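 also: 0% = DMSO wells and 100% = digitonin-killed cells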); conditions: HepG2 viability, 24-48 h, at 10 µM, stronger effect = higher value
# [3] = target: L-lactate dehydrogenase (Plasmodium falciparum (isolate CDC / Honduras)) (UniProt Q27743); experiment: PfLDH activity inhibition – cell lysate, 3D7 strain, counter-screen for P. falciparum growth inhibition project (AID 2304);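 also: 0% = vehicle and 100% = reference inhibitor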; conditions: P. falciparum 3D7 crude extract, LDH APAD/NBT absorbance; at 2 µM; stronger effect = higher value
# Chain of L-lactate dehydrogenase (Plasmodium falciparum (isolate CDC / Honduras)) (Q27743 whole entry, looked up): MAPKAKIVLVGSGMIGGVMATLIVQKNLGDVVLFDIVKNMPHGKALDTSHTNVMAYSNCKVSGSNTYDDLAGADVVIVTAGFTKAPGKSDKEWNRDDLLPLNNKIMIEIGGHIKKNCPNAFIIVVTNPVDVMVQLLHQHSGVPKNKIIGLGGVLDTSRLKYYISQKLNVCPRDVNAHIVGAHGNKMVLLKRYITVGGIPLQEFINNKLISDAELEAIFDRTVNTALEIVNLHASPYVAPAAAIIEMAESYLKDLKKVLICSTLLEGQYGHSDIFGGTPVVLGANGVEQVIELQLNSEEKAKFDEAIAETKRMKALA
# [4] = inhibition of 3D7 malaria parasite growth – strain 3D7 (AID 2306);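 also: 0% = DMSO wells and 100% = chloroquine plus artemisinin control wells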; conditions: P. falciparum 3D7 erythrocytic growth, LDH absorbance, 72 h; at 2 µM; stronger effect = higher value
# [5] = target: Calcium-dependent protein kinase 1 (Plasmodium falciparum (isolate 3D7)) (UniProt P62344); experiment: PfCDPK1 kinase inhibitors, biochemical, TCAMS library (AID 1159585; cut-off not given, nearly all actives have IC50 up to about 0.98 µM;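 also: inhibitors leave more ATP so luminescence rises with inhibition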); conditions: recombinant PfCDPK1, Kinase-Glo ATP depletion luminescence
# Chain of Calcium-dependent protein kinase 1 (Plasmodium falciparum (isolate 3D7)) (P62344 whole entry, looked up): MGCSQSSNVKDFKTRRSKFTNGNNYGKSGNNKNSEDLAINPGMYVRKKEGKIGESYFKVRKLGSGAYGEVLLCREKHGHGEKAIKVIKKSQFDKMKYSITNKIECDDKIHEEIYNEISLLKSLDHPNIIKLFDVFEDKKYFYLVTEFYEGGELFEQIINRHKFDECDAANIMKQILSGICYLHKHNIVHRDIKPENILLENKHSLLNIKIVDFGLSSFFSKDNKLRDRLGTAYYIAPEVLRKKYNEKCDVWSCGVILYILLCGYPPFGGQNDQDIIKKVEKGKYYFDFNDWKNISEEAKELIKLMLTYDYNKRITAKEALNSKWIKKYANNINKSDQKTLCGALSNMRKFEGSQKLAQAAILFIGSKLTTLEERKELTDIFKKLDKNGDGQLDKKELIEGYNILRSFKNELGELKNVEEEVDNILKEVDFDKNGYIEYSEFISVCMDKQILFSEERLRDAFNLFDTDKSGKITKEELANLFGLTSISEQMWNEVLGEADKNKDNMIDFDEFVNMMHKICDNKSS
# [6] = target: Plasmodium falciparum protein kinase 6 (PK6, PF3D7_1337100) (UniProt Q8IDW1); experiment: PfPK6 kinase inhibitors, biochemical, TCAMS library (AID 1159586); conditions: recombinant PfPK6, Kinase-Glo ATP depletion luminescence
# Chain of Plasmodium falciparum protein kinase 6 (PK6, PF3D7_1337100) (Q8IDW1 1-305): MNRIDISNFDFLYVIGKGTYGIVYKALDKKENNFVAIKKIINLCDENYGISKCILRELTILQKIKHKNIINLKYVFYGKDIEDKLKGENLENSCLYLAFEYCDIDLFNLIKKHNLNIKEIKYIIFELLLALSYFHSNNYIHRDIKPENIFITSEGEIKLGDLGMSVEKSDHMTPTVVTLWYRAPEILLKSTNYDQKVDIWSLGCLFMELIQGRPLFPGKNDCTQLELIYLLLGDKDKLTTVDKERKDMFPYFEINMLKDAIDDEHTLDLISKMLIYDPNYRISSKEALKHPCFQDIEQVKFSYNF
# [7] = target: Protein kinase 7 (PK7), Plasmodium falciparum 3D7 (PF3D7_0213400) (UniProt Q7YTF7); experiment: inhibition of Plasmodium PK7 catalytic activity – biochemical, TCAMS antimalarial set, Kinase-Glo luminescence (AID 1159587); conditions: recombinant PfPK7, Kinase-Glo ATP depletion luminescence
# Chain of Protein kinase 7 (PK7), Plasmodium falciparum 3D7 (PF3D7_0213400) (Q7YTF7 1-343): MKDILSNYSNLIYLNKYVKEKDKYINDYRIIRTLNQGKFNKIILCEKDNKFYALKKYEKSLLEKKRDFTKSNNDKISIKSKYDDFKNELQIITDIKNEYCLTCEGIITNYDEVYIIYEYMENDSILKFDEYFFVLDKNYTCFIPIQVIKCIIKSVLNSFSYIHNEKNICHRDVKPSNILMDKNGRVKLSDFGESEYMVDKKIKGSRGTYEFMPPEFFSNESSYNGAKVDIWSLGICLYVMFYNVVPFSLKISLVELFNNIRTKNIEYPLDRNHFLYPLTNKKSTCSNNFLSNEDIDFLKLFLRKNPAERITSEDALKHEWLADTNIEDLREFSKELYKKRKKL
# [8] = target: Calcium-dependent protein kinase 4 (Plasmodium falciparum (isolate 3D7)) (UniProt Q8IBS5); experiment: PfCDPK4 kinase inhibitors, biochemical, TCAMS library (AID 1159588; cut-off not given, nearly all actives have IC50 up to about 0.91 µM); conditions: recombinant PfCDPK4, Kinase-Glo ATP depletion luminescence
# Chain of Calcium-dependent protein kinase 4 (Plasmodium falciparum (isolate 3D7)) (Q8IBS5 whole entry, looked up): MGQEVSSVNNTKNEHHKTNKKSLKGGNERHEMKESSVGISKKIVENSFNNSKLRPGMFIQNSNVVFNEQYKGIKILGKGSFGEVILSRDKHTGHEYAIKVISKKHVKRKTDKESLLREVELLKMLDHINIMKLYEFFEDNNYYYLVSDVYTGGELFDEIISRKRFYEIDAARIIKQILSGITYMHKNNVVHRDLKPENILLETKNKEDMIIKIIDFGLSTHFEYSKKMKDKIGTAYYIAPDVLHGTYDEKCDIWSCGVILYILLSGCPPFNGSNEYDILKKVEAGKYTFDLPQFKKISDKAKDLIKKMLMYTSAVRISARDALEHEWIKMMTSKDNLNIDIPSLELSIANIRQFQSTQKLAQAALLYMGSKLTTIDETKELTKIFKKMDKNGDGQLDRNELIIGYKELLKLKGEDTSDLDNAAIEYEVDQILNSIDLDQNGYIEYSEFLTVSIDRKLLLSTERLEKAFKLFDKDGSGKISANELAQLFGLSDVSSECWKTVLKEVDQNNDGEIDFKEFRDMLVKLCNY
SMILES,growth inhibition [1],inhibition [2],inhibition [3],growth inhibition [4],outcome [5],outcome [6],outcome [7],outcome [8]
COc1cc(F)c2ncc(Cl)c(CCN3CCC(NCc4cc5c(cn4)OCCO5)CC3)c2c1,57% (active),2%,-1%,89% (active),inactive,inactive,inactive,inactive
FC(F)(F)c1cccc(-c2cc(NCCCn3ccnc3)nc(-c3ccncc3)n2)c1,100% (active),50% (active),5%,101% (active),inactive,inactive,inactive,inactive
CCOc1cc(C(=O)NC2CCN(Cc3ccccc3)CC2)ccc1-c1nc2cc(Cl)c(F)cc2[nH]1,51% (active),13%,4%,101% (active),inactive,inactive,inactive,inactive
Nc1c(Cl)cc(C(O)CNCCCCCOCCc2ccc3ccccc3n2)cc1Cl (stereo not given),97% (active),9%,-1%,98% (active),inactive,inactive,inactive,inactive
Nc1c2ccccc2nc2cc(Cl)ccc12,86% (active),24%,-3%,103% (active),inactive,inactive,inactive,inactive
O=C(c1ccco1)c1cn(CCOc2ccccc2)c2ccccc12,10%,5%,-4%,98% (active),inactive,inactive,inactive,inactive
CC(C)N1CCN(C(CN2CCN(CCCOc3ccc4nonc4c3)CC2)c2ccc(F)cc2)CC1 (stereo not given),40%,-3%,-3%,97% (active),inactive,inactive,inactive,inactive
CCNc1cc(C(=O)N[C@@H](Cc2ccoc2)[C@H](O)CNC(C)CCCC(C)C)cc(N2CCCCS2(=O)=O)c1 (stereo not given in full),68% (active),-2%,0%,99% (active),inactive,inactive,inactive,inactive
Cc1cccc2[nH]c(-c3ccc(-c4ccc(NC(=O)c5cncn5C)cc4)s3)nc12,30%,49%,4%,102% (active),inactive,inactive,inactive,inactive
CS(=O)(=O)c1cccc(-c2cnc(N)c3cc(-c4ccc(F)cc4)ccc23)c1,33%,28%,4%,91% (active),inactive,inactive,inactive,inactive
Nc1nc(N)c2c(ccc3c2ccn3Cc2ccc(-c3ccccc3)cc2)n1,93% (active),100% (active),4%,98% (active),inactive,inactive,inactive,inactive
COc1ccc2nccc([C@@H](O)CN3CCC(NC(=O)/C=C/c4cccc(NC(C)=O)c4)CC3)c2c1,60% (active),5%,0%,90% (active),inactive,inactive,inactive,inactive
CCNc1cc(C(=O)N[C@@H](Cc2ccccc2)[C@H](O)CNC(C)(C)CC(C)(C)C)c(F)c(N2CCCCS2(=O)=O)c1,63% (active),8%,-1%,94% (active),inactive,inactive,inactive,inactive
Nc1nc(N)c2c(ccc3nn(S(=O)(=O)N4CCCC4)cc32)n1,0%,69% (active),9%,95% (active),inactive,inactive,inactive,inactive
O=C(Nc1cccc(F)c1)N(Cc1ccc(-c2ccc(CN3CCNCC3)cc2)cc1)C1CCN(Cc2ccccc2)CC1,53% (active),18%,0%,101% (active),inactive,inactive,inactive,inactive
C=CCOC(=O)O[C@@H]1[C@@H](OC(=O)OCC=C)[C@@H](OC)O[C@H](COC(c2ccccc2)(c2ccccc2)c2ccccc2)[C@H]1OC(=O)OCC=C,96% (active),5%,2%,95% (active),inactive,inactive,inactive,inactive
Oc1ccc2[nH]cc(C3CCN(CCC(c4ccccc4)c4ccccc4)CC3)c2c1,42%,27%,-3%,90% (active),inactive,inactive,inactive,inactive
COc1cc2nc(NCc3ccc(S(N)(=O)=O)cc3)nc(Nc3ccc(Oc4ccccc4)cc3)c2cc1OC,100% (active),14%,-3%,101% (active),inactive,inactive,inactive,inactive
Cc1nn(-c2ccccc2)nc1C(=O)N(Cc1ccc(-c2ccc(CNCCc3ccc(S(C)(=O)=O)cc3)cn2)cc1)C(C)CN(C)C (stereo not given),87% (active),25%,-8%,101% (active),inactive,inactive,inactive,inactive
O=C(CC1SC(N2N=C(c3cccs3)CC2c2ccccc2)=NC1=O)Nc1ccc(Cl)cc1 (stereo not given),88% (active),18%,2%,83% (active),inactive,inactive,inactive,inactive
